Compound activity deposited in PubChem BioAssay by National Center for Advancing Translational Sciences (NCATS).
BAZ2B block: BAZ2B (human) inhibition; Q9UIF8; AlphaScreen BAZ2B-H3K14Ac peptide displacement; Potency, µM (series often up to 114 µM), without a hit: at the highest dose activity change, negative = inhibition, usual class: inhibitors; 360,000 compounds, 4.4% hits; also: % is scaled to controls: 0 for no effect and ±100 for the full control effect; nearly all actives have a fitted effect of over 60% in size
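BAZ2B (50 nM) with biotin-H3(5-23)K14Ac peptide (50 nM) in PBS pH 7.4, 0.01% Tween-20, preformed 30 min, then compound 30 min at room temperature; top concentration 110uM. AlphaScreen streptavidin donor/nickel chelate acceptor beads (10 ug/mL final), 20 min dark, signal read.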
Sfp PPTase inh: inhibitors of Bacillus subtilis Sfp phosphopantetheinyl transferase; Q9F4F7; Biochemical Sfp PPTase activity, qHTS; Potency, µM, inactives show largest response in the series, negative = inhibition, usual class: inhibitors; 310,000 compounds, 3.5% hits; AID 1490;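 also: the enzyme is Sfp with the accession as filed and its product quenches rhodamine fluorescence; 0% = enzyme reaction without inhibitor and -100% = no enzyme wells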
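Fluorescence-quenching assay with 15 nM Sfp, 5 uM rhodamine-CoA and 12.5 uM BHQ-2-labelled ybbR peptide in pH 7.6 Hepes/MgCl2 buffer. Enzyme was pre-incubated with compound for 15 min at room temperature. Rate was taken from the 30-min fluorescence change (525/598 nm).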
G9a block: G9a (human) methyltransferase inhibition; Q96KQ7; G9a H3K9 monomethylation, AlphaScreen, 2 h; 350,000 compounds, 8.8% hits; Potency, µM (doses to about 102 µM), without a hit: at the top dose activity, negative = inhibition, actives largely listed as inhibitors; also: % is scaled to controls: 0 for no effect and ±100 for the full control effect; nearly all actives have a fitted effect of over 75% in size
Target sequence (Q96KQ7 913-1193 limits assumed): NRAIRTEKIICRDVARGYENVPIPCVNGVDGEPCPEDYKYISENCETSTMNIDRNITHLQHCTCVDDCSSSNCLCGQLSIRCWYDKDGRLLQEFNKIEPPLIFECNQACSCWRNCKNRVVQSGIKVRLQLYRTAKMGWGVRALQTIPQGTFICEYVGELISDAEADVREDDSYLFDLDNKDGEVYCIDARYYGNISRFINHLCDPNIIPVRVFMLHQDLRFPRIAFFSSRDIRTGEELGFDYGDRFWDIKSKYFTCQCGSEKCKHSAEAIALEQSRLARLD
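AlphaScreen detection with an anti-monomethyl H3K9 antibody quantified product after a 2 h room-temperature reaction containing 500 nM biotinylated H3K9 peptide, 20 µM SAM and 20 nM enzyme, which had been preincubated 15 min with compound.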
L3MBTL1 block: inhibitors of human L3MBTL1; 230,000 compounds, 0.66% hits; Potency, µM (top dose mostly 57.1 µM), without a hit: at the highest dose activity, negative = inhibition, most hits filed as inhibitors; Q9Y468; AlphaScreen L3MBTL1–H3K9me1 peptide binding; also: % is scaled to controls: 0 for no effect and ±100 for the full control effect; nearly all actives have a fitted effect of over 60% in size
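Read-out is AlphaScreen signal from streptavidin donor and nickel chelate acceptor beads (10 ug/mL final each) bridging L3MBTL1 (50 nM) and biotinylated K9-monomethylated H3(1-15) peptide (75 nM), after 30 min compound exposure at room temperature.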
HP1b chromo inh: HP1-beta chromodomain-methylated histone interaction inhibition; P83916; AlphaScreen HP1-beta / biotin-H3K9me3 peptide binding; Potency, µM (titrated, usually from 114 µM), for inactives: top-dose activity change, negative = inhibition, most hits filed as inhibitors; 390,000 compounds, 0.56% hits; AID 540317; also: nearly all actives have a fitted effect of over 70% in size
Target sequence (P83916 whole entry, looked up): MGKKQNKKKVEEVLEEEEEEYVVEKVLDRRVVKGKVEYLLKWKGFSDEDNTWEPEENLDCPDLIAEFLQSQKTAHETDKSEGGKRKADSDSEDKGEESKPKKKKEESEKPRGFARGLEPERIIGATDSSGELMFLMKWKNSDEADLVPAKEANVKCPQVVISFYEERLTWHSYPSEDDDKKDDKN
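AlphaScreen: HP1-beta (50 nM) preformed 30 min with biotin-H3(1-18)K9me3 peptide (50 nM) in PBS pH 7.4, 0.01% Tween-20. Compound added for 30 min at RT, then streptavidin donor/nickel chelate acceptor beads (10 ug/mL) for 30 min.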
JMJD2A Tudor: JMJD2A Tudor domain (human) inhibition; AID 504339; 390,000 compounds, 4.4% hits; O75164; Potency, µM (doses to about 114 µM), inactives show top-dose activity change, negative = inhibition, usual class: inhibitors; AlphaScreen JMJD2A-Tudor / H3K4me3 peptide binding; also: % is scaled to controls: 0 for no effect and ±100 for the full control effect; nearly all actives have a fitted effect of over 50% in size
* = called active by the depositor; ? = inconclusive; · = no result given; ! = a repeat was not active; [ ] = dose if it differs, or a comment. Hits are enriched below; roughly 12% of the tested compounds scored in any of these assays. Calls follow the shape of the dose curve; as a rule, active = well fitted curve in the direction sought with a large enough effect; inconclusive = small, poorly fitted or top-dose-only effect, or another doubt; inactive = no such curve, though single readings can be large; an effect the other way counts as inactive or inconclusive. Potency is read from the fitted curve at half-maximal effect.

SMILES | BAZ2B block | Sfp PPTase inh | G9a block | L3MBTL1 block | HP1b chromo inh | JMJD2A Tudor
Cc1cccc(NC(=S)NCc2ccco2)n1 | -2% | -28% | 2µM* | · | 27% | 6%
CC1(C)C(c2ccccc2)=[N+]([O-])C2(CCCCC2=O)N1O (configuration not stated) | 3% | 24% | 7.9µM* | -4% | 31% | -3%
Cc1ccc(NC2Sc3ccccc3NC2=O)cc1 (configuration not stated) | -35% | 8.9µM* | 1.8µM* | -3% | 45µM* | 50µM*
CCOC(=O)c1ccc(Nc2c(-c3cccc(O)c3)nc3nc[nH]n23)cc1 | -31% | · | ? | · | 13% | -34%
O=C1CCN(N=Nc2cccc(Cl)c2)N1 | ? | 9% | 0.79µM* | · | · | ·
Cc1ccc(N=Nc2c(C)[nH][nH]c2=O)c(C)c1 | ? | 3% | ? | · | -24% | ?
COCC(=O)Nc1cc(Sc2ccccc2)ccc1N=C(NC(=O)OC)NC(=O)OC | · | 8% | 0%[12.7 µM] | · | · | ·
COC(=O)N1CCC2(CC1)CN(c1ccccn1)C2 | · | 17% | 0%[12.7 µM] | · | · | ·
Cc1ccc(NCc2cccnc2)c(Br)c1 | 79µM* | -26% | 14µM* | -16% | ? | 3.2µM*
CCOC(=O)N1CCN(C(=O)c2cc3c(=O)n4ccccc4nc3s2)CC1 | -1% | 15% | 38% | · | 45% | -1%
O=C(c1noc2c1CCCC2)N1CCN(c2ccc(F)cc2)CC1 | 2% | 6% | 0%[2.33 µM] | 1% | 2% | -21%
CCCSc1nnc(CSc2nc3ccccc3s2)n1-c1ccccc1 | 8% | -23% | 4%[0.501 µM] | 10% | 33% | -3%
COc1ccc(-c2nn(C)c3sc(C(=O)Nc4cccc(F)c4)cc23)cc1OC | 48% | · | 8%[59 µM] | · | 71% | -20%
O=[N+]([O-])c1ccccc1NC1CCN(Cc2ccccc2)CC1 | 40µM* | 19% | · | · | ? | ?
COc1ccc(CNC(=O)C(c2ccc(C)o2)N(C(=O)c2snc(C(N)=O)c2N)c2ccccc2OC)cc1 (configuration not stated) | -15% | 1% | 50µM* | · | -14% | -15%
O=c1[nH]cc(N=Cc2cc([N+](=O)[O-])ccc2O)c(=O)[nH]1 | -2% | -3% | · | -2% | · | ·
Cn1cccc1C(=O)NCCc1ccc(Cl)cc1 | -34% | 24% | ? | · | -4% | ?
Cc1cc(C)cc(NC(=O)c2cnn(-c3ccc(C)c(C)c3)c2C2CCNCC2)c1 | -1%[57.1 µM] | · | ? | · | -12% | -29%
Cc1ccc(S(=O)(=O)c2cnc(SCC(=O)Nc3ccc4c(c3)OCCO4)[nH]c2=O)cc1 | -7% | · | 5%[59 µM] | · | 35% | -11%
CCC1(c2ccc(F)cc2)NC(=O)N(CC(=O)Nc2ccccc2Cl)C1=O (configuration not stated) | 4% | -6% | -11% | · | 14% | -3%
S=C(c1cn(CCOc2cccc3ccccc23)c2ccccc12)N1CCCC1 | -9% | 18% | ? | -14% | 2% | ?
Nc1ccccc1Sc1ccc(C(=O)c2ccccc2C(=O)O)cc1[N+](=O)[O-] | -35% | ? | 20µM* | -11% | 1% | ?
CC(C)(C)Cc1nnc(NC(=O)c2ccc3c(c2)OCO3)s1 | -15% | -99% | 8.9µM* | · | ? | -19%
CCN1CCN(CCCNC(=O)c2ccc(/C=C3/Sc4ccccc4N(Cc4ccccc4F)C3=O)cc2)CC1 | ? | 50µM* | ? | · | -3% | 40µM*
CC(C)Oc1ccc(-c2nc3c(C#N)c[nH]n3c2NC2CCCCC2)cc1 | -1% | · | ? | · | 53% | 3%
SMILES | BAZ2B block | Sfp PPTase inh | G9a block | L3MBTL1 block | HP1b chromo inh | JMJD2A Tudor
CCOC(=O)CSC1=C(C#N)C(c2ccccc2C)C2=C(CCCC2=O)N1 (configuration not stated) | -21% | 14µM* | ? | · | 68% | 6%
O=C(O)CCC(=O)Nc1ccc(SSc2ccc(NC(=O)CCC(=O)O)cc2)cc1 | -1% | 18µM* | ? | · | 30% | ?
CC1(C)CC(=O)C2=C(C1)OC(N)=C(C#N)C21CCN(C(=O)OCc2ccccc2)CC1 | 11% | -3% | -33%[2.33 µM] | · | 4% | -23%
CN(c1ccccc1)S(=O)(=O)c1ccc(C(=O)Nc2nnc(C3=COCCO3)o2)cc1 | 79µM* | 11% | 35µM* | · | 40% | -33%
S=C(NCCCc1cnc[nH]1)NCCN(Cc1ccc(Cl)c(Cl)c1)c1ccc(Br)cn1 | · | · | · | · | · | 56µM*
O=c1[nH][nH]c(-c2ccccc2O)c1C(C[N+](=O)[O-])c1cccc(Cl)c1 (configuration not stated) | -29% | -4% | -7%[59 µM] | -12% | 38% | 6%
Cc1nn(-c2ccccc2)nc1C(=O)c1c(C)[nH]n(-c2ccccc2)c1=O | 2% | 5% | · | · | 26% | -19%
CCC(C)n1c(=O)c2sccc2n2c(CCCC(=O)Nc3ccc(F)cc3)nnc12 (configuration not stated) | -15% | · | -5%[59 µM] | · | 18% | -11%
CC(=O)c1ccc(N2CCN(c3ccccc3O)CC2)c([N+](=O)[O-])c1 | ? | 4% | 45µM* | · | ? | ?
COc1ccc(NC(=S)NCc2ccc3c(c2)cc(C)n3C)cc1 | 45µM* | 4% | 40µM* | ? | ? | 50µM*
COc1cc(S(=O)(=O)N2CCCCCC2)ccc1-n1cnnn1 | ? | 45µM* | ? | · | 17% | -27%
COc1cc2c(c(OC)c1)C(c1cccc(F)c1F)CC(=O)N2 (configuration not stated) | 3% | · | 2%[59 µM] | · | 26% | 7%
COCC(=O)N1CCC2(CCCN(C(=O)Nc3cccc(C#N)c3)C2)CC1 | · | 10% | -1%[12.7 µM] | · | · | ·
CN(C)S(=O)(=O)c1cc(NC(=O)CN2CCN(c3ccccc3)CC2)ccc1Cl | -39% | 21% | 14%[59 µM] | -6% | -12% | -29%
O=C(CN1CCN(S(=O)(=O)c2ccc(Br)cc2)CC1)c1ccc(O)c(O)c1 | ? | 79µM* | 10µM* | · | 37% | 7%
O=S(=O)(/N=C(/Sc1ccccc1)c1ccccc1)c1ccc(Cl)cc1 | · | · | · | · | 47%[57 µM] | -31%[57.1 µM]
Cc1ccc(O)c(N)c1 | -4% | · | 10%[0.501 µM] | -11% | 4% | -32%
